In all, about 63,000 compounds went through this assay and about 1,100 (1.7%) were called active.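 The calls were made as follows: active = compounds whose percent cytotoxicity in the single-dose primary screen, scaled between solvent and toxic-drug controls, exceeds 50; inactive = the rest.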 What follows is part of a selection rich in actives, with near analogues and random picks from the rest. Entries with a potency or affinity are not part of this list.
Assay: viability loss of HPDE-C7K cells – cell-based, fluorescence, HTS, primary screen (AID 431);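 also: 0% = DMSO solvent wells and 100% = doxorubicin-treated wells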
Settings: HPDE-C7K KRASV12 cells, Alamar Blue viability, 48 h; at 10 µM; hits give high values

Row | Structure (SMILES) | cytotoxicity
1 | Cc1ccc(CN2CCN(C)CC2)c(C)c1 | 14.3% (inactive)
2 | CC(C)[C@@]1(NC(=O)[C@@H]2C[C@@H]3c4cccc5[nH]cc(c45)C[C@H]3N(C)C2)O[C@@]2(O)[C@@H]3CCCN3C(=O)[C@H](Cc3ccccc3)N2C1=O | 77.9% (active)
3 | CC(C)(C)OC(=O)c1c(N)n(Cc2ccco2)c2nc3ccccc3nc12 | 56.1% (active)
4 | CC(C)CCOC(=O)c1c(N)n(CC2CCCO2)c2nc3ccccc3nc12 (stereo not given) | 26.1% (inactive)
5 | CCCCCn1c(=O)c(C(=O)NCc2ccncc2)c(O)c2ccccc21 | 33.3% (inactive)
6 | O=C(C(Cc1ccccc1)NS(=O)(=O)c1ccc(F)cc1)N1CCC2(CC1)OCCO2 (stereo not given) | 10.2% (inactive)
7 | Nc1c(C(=O)NCCN2CCOCC2)c2nc3ccccc3nc2n1Cc1ccco1 | 20.7% (inactive)
8 | NCCc1c[nH]c2ccc(F)cc12 | -7.8% (inactive)
9 | CCc1nc2ccccc2c(=O)n1-c1cccc(OC)c1 | -14% (inactive)
10 | CCCCn1c(O)c(C(CC)=Nc2cccc(C(=O)O)c2)c(=O)[nH]c1=O | -13.6% (inactive)
11 | O=P(/C(=N/O)N1CCCCC1)(N1CCOCC1)N1CCOCC1 | -3.8% (inactive)
12 | CC(C)C(=O)N1CCN(CCN=Cc2c(O)n(C)c(=O)n(C)c2=O)CC1 | 0.5% (inactive)
13 | CCOC(=O)c1c(N)n(CCN2CCCCC2)c2nc3ccccc3nc12 | 1.7% (inactive)
14 | CCN(CC)C(=O)c1ccc(NC(=O)Cn2nc(C)c3ccccc3c2=O)cc1 | -7.8% (inactive)
15 | Nc1c(C(=O)NCc2ccco2)c2nc3ccccc3nc2n1Cc1ccc(F)cc1 | 95.8% (active)
16 | CC(=NCc1ccc(F)cc1)c1c(O)n(C)c(=O)n(C)c1=O | 37.8% (inactive)
17 | COc1ccc(C2NCc3ccc4c(c3-n3cccc32)OCO4)cc1OC (stereo not given) | 3.2% (inactive)
18 | O=C1NC(=O)C(CCc2ccncc2)(C2CCCCC2)C(=O)N1 | -0.4% (inactive)
19 | C=CCn1c(O)c(C(C)=NCCN2CCOCC2)c(=O)[nH]c1=O | 3.7% (inactive)
20 | COc1ccc2[nH]cc(CCN(C)C)c2c1 | 19.9% (inactive)
21 | O=C(NCC(c1cccnc1)N1CCOCC1)Oc1ccccc1 (stereo not given) | 2.6% (inactive)
22 | CC(C)[C@@]1(NC(=O)[C@@H]2C=C3c4cccc5[nH]cc(c45)C[C@H]3N(C)C2)O[C@@]2(O)[C@@H]3CCCN3C(=O)[C@H](Cc3ccccc3)N2C1=O | 29.5% (inactive)
23 | CN=C(SCc1cc2c(cc1Cl)OCO2)c1c(O)n(C)c(=O)n(C)c1=O | -13.4% (inactive)
24 | C=CCN1C(=O)C2(C(C(=O)OCC)=C(N)Oc3ccccc32)C2=C1CCCC2=O (stereo not given) | -6.6% (inactive)

Row | Structure (SMILES) | cytotoxicity
25 | CCCCCCn1c(N)c(C(=O)NCCN2CCOCC2)c2nc3ccccc3nc21 | 86.3% (active)
26 | COc1cccc(OC)c1C1=NCC(=O)Nc2c1oc1ccc(Br)cc21 | 56.7% (active)
27 | O=C(Nc1ccc(OC(=O)N2CCCC2)cc1)N1CCOCC1 | -8.6% (inactive)
28 | COc1ccc(Cn2c(N)c(C(=O)NCc3ccco3)c3nc4ccccc4nc32)cc1 | 75.2% (active)
29 | COCCOC(=O)c1c(N)n(Cc2ccco2)c2nc3ccccc3nc12 | 15.2% (inactive)
30 | CCCCCn1c(=O)c(C(=O)Nc2ccncc2)c(O)c2ccccc21 | 73.1% (active)
31 | O=c1c2ccccc2nc(CSc2ncnc3nc[nH]c23)n1-c1ccccc1 | 64.8% (active)
32 | CC(C)OC(=O)c1c(N)n(Cc2ccco2)c2nc3ccccc3nc12 | -9% (inactive)
33 | O=P1(NC2CCCC2)COc2ccccc2OC1 | -11.9% (inactive)
34 | CCOC(=O)c1ccc(N2C(=O)CC(N3CCC(C#N)(c4ccccc4)CC3)C2=O)cc1 (stereo not given) | -11.3% (inactive)
35 | CCCCNC(=O)c1c(N)n(CCCOC)c2nc3ccccc3nc12 | 47.2% (inactive)
36 | COCCOC(=O)c1c(N)n(Cc2ccc(OC)cc2)c2nc3ccccc3nc12 | -9.2% (inactive)
37 | O=C1NC(=O)C2(Cc3ccccc3N3CCCC32)C(=O)N1c1ccccc1 (stereo not given) | -2.3% (inactive)
38 | COc1ccc(C2NCc3ccc4c(c3-n3cccc32)OCO4)cc1O (stereo not given) | 59.8% (active)
39 | CCOC(=O)c1cccc([P+](=O)O)c1 | 7.5% (inactive)
40 | O=c1[nH]c(=O)n(C2CCCCCC2)c(O)c1C=NCCCN1CCOCC1 | -13.6% (inactive)
41 | CCCCn1c(=O)c(C(=O)Nc2cnccn2)c(O)c2ccccc21 | 51.5% (active)
42 | COc1ccc(C2SCC(=O)Nc3c2c(=O)[nH]n3C2CCCCC2)cc1 (stereo not given) | -1.2% (inactive)
43 | CC(C)[C@H]1C(=O)N2CCC[C@H]2[C@]2(O)O[C@](NC(=O)[C@@H]3C=C4c5cccc6[nH]cc(c56)C[C@H]4N(C)C3)(C(C)C)C(=O)N12 | -1.3% (inactive)
44 | CCCCn1c(O)c(C=NCCCN(CC)CC)c(=O)[nH]c1=O | 6.9% (inactive)
45 | CCC(=NCCC1=CCCCC1)c1c(O)[nH]c(=O)[nH]c1=O | 22.3% (inactive)
46 | Cc1ccc2c(c1)CC1(CN2C)C(=O)NC(=O)N(CCC2=CCCCC2)C1=O (stereo not given) | 5.2% (inactive)
47 | Cn1c(O)c(C=NCCOc2ccc(Cl)cc2)c(=O)n(C)c1=O | -12.3% (inactive)
48 | CCCCCn1c(N)c(C(=O)NCCN2CCOCC2)c2nc3ccccc3nc21 | 6.4% (inactive)

Row | Structure (SMILES) | cytotoxicity
49 | CCCCn1c(=O)c(C(=O)Nc2ccccc2S(N)(=O)=O)c(O)c2ccccc21 | -11.7% (inactive)
50 | CSc1nnc(C2CCNCC2)n1C | -11.4% (inactive)
51 | CC(=O)CC(C)(C)n1c[n+](C)nn1 | 18.4% (inactive)
52 | O=c1c2ccccc2nc(-c2cccs2)n1-c1cnccn1 | 15.2% (inactive)
53 | C[C@@]1(CO)[C@H](O)CC[C@@]2(C)[C@H]1CC[C@H]1C[C@@H]3C[C@@]12CC[C@]3(O)CO | 69.7% (active)
54 | Cc1ccc2c(c1)C1CN(C)CCC1N2C(=O)c1ccco1 (stereo not given) | 2.2% (inactive)
55 | Cc1ccc2c(c1)CC1(CN2C)C(=O)NC(=O)N(c2ccccc2C)C1=O (stereo not given) | 8.7% (inactive)
56 | CSC(=Nc1ccccc1)c1c(O)n(C)c(=O)n(C)c1=O | 5.2% (inactive)
57 | CCCCCn1c(=O)c(C(=O)NCc2ccccn2)c(O)c2ccccc21 | 8.3% (inactive)
58 | CCCNS(=O)(=O)c1ccc(OCC(=O)N2CCN(Cc3ccccc3)CC2)cc1 | 8% (inactive)
59 | O=c1[nH]c(=O)n(Cc2ccccc2)c(O)c1C=NCCN1CCNCC1 | -15% (inactive)
60 | Cc1ccc(S(=O)(=O)N2CN3CCN(C3)C2)cc1 | 11.8% (inactive)
61 | Cc1ccc2c(c1)C(c1ccccc1)NCC(=O)N2 (stereo not given) | 2.7% (inactive)
62 | c1ccc2c(CCNCc3ccc4c(c3)OCO4)c[nH]c2c1 | 23.6% (inactive)
63 | Cc1ccc(CN2CC3CC(C2)c2cccc(=O)n2C3)cc1 (stereo not given) | -9.1% (inactive)
64 | COc1ccc(-n2c(SC)nc3ccccc3c2=O)cc1 | -4.7% (inactive)
65 | CCn1nc(-c2ccccc2)nc2c(=O)n(C)c(=O)nc1-2 | 123% (active)
66 | Cc1oc(-c2ccc(Cl)cc2)nc1CS(=O)CC(=O)N1CCC2(CC1)OCCO2 (stereo not given) | -19.8% (inactive)
67 | COc1ccc(C2SCC(=O)Nc3c2c(=O)[nH]n3C2CCCCCC2)cc1 (stereo not given) | 80.4% (active)
68 | CC(C)CCn1c(N)c(C(=O)OCC2CCCO2)c2nc3ccccc3nc21 (stereo not given) | 51.5% (active)
69 | O=C(c1csc2c1CCCCC2)N1CCC2(CC1)OCCO2 | -9.8% (inactive)
70 | O=P(OCC(F)(F)C(F)F)(N1CCOCC1)N1CCOCC1 | -6.6% (inactive)
71 | CCn1nc(-c2cccs2)nc2c(=O)n(C)c(=O)nc1-2 | 127% (active)
72 | CCCCn1c(N)c(C(=O)NCCN2CCOCC2)c2nc3ccccc3nc21 | -9.3% (inactive)

Row | Structure (SMILES) | cytotoxicity
73 | Cc1nc2c(-c3ccc(F)cc3)c(C)nn2c(C)c1CCC(=O)N1CCC2(CC1)OCCO2 | 9.4% (inactive)
74 | COC(=O)C(O)(c1ccc2c(c1)CCCN2)C(F)(F)F (stereo not given) | -24.5% (inactive)
75 | CCCCn1c(N)c(C(=O)OCC2CCCO2)c2nc3ccccc3nc21 (stereo not given) | 34.2% (inactive)
76 | COc1ccc(Cn2c(N)c(C(=O)NCc3ccco3)c3nc4ccccc4nc32)cc1OC | 3.1% (inactive)
77 | CCOc1ccc(-n2c(CC)nc3ccccc3c2=O)cc1 | 1.5% (inactive)
78 | O=C1CN=C(c2ccccc2)c2oc3ccc(Br)cc3c2N1 | -15.6% (inactive)
79 | c1cc2n(c1)-c1c(ccc3c1OCO3)CNC2c1ccc2c(c1)OCO2 (stereo not given) | 27.4% (inactive)
80 | OC1(c2ccccc2F)CC2CCC(C1)N2CCN1CCOCC1 (stereo not given) | -1.8% (inactive)
81 | O=P(C(c1ccc2c(c1)OCO2)N1CCOCC1)(N1CCOCC1)N1CCOCC1 (stereo not given) | -15.1% (inactive)
82 | CCCCc1ccc2[nH]cc(CCN)c2c1 | 89.6% (active)
83 | CCCCc1nc(N2CCNCC2)c(C#N)c2c1CSC(C)(C)C2 | 71.5% (active)
84 | CC(C)CC1C(C#N)=C(N)Oc2c1c(=O)oc1ccccc21 (stereo not given) | 8.9% (inactive)
85 | CN(C)CCc1nc2ccccc2c(=O)n1-c1ccccc1 | 11.7% (inactive)
86 | O=c1c(C=NCCN2CCNCC2)c(O)n(C2CCCCC2)c(=O)n1C1CCCCC1 | 95.1% (active)
87 | CCOc1ccc(C2SCC(=O)Nc3c2c(=O)[nH]n3C2CCCCCC2)cc1 (stereo not given) | -11.1% (inactive)
88 | C=Cn1ccnc1P(=S)(c1c(C)nn(-c2ccccc2)c1C)c1nccn1C=C | 8.8% (inactive)
89 | COC(=O)c1ccc(COc2cc(C)cc3oc(=O)c4c(c23)CCCC4)o1 | 4.3% (inactive)
90 | CC1SC2(CN3CCC2CC3)NC1=O (stereo not given) | -32% (inactive)
91 | CCCCCCn1c(=O)c(C(=O)Nc2ccncc2)c(O)c2ccccc21 | 46.4% (inactive)
92 | CC(=NCCCN1CCCCC1)c1c(O)n(Cc2ccccc2)c(=O)[nH]c1=O | 9.4% (inactive)
93 | CCc1nc(N2CCNCC2)c(C#N)c2c1CSC(C)(C)C2 | 31.9% (inactive)
94 | COc1ccc(CCNC(=O)c2c(N)n(CCN3CCOCC3)c3nc4ccccc4nc23)cc1 | 76.9% (active)
95 | CCOC(=O)c1c(N)n(Cc2ccco2)c2nc3ccccc3nc12 | -13.8% (inactive)
